According to PubChem BioAssay (Tox21):
Inconclusive results are not listed. Entries that show only a call come without a potency. Active and inactive are the calls of the source. The call rests on the fitted dose curve; in most records, active means well fitted cell-killing curve with a large enough effect in the repeat runs; inconclusive means weak or mixed curves, or effect the other way; inactive means flat fitted curve, though single readings scatter.

What was measured:
[1] = cAMP Responsive Elements (CRE) small molecule antagonists, cell-based qHTS assay: qHTS cell viability counter screen (AID 2060913); details: CRE-bla HEK293T viability, CellTiter-Glo luminescence, 5 h; series mostly up to 92.4 µM; further: nearly all actives have a fitted effect of over 40% in size
Outline: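 CRE-bla HEK293T cells (2,000/well, 18 h) given compound plus NKH477 0.25 uM final for 3 h at 37C; viability counter-screen by CellTiter-Glo luminescence in same wells after 30 min.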

[2] = cAMP Responsive Elements (CRE) small molecule agonists, cell-based qHTS assay: qHTS cell viability counter screen (AID 2060914); details: CRE-bla HEK293T viability, CellTiter-Glo luminescence, 5 h; series mostly up to 92.4 µM;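 further: viability read after 3 h of compound exposure; nearly all actives have a fitted effect of over 50% in size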
Outline: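 CRE-bla HEK293T cells in 10% dialyzed FBS medium were exposed to compounds for 3 h at 37C after 18 h plating. CellTiter-Glo was then added in the same wells, and luminescence was read after 30 min at room temperature.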

Nc1ccc2c(c1)Cc1ccccc1-2
Potency [1]: inactive
Potency [2]: inactive

Oc1ccc([C@H]2CNCc3c2ccc(O)c3O)cc1O
Potency [1]: inactive
Potency [2]: inactive

CC(C)(C)N(NC(=O)c1ccc(Cl)cc1)C(=O)c1ccccc1
Potency [1]: inactive
Potency [2]: inactive

CC1(C)CN=C(NN=C(/C=C/c2ccc(C(F)(F)F)cc2)/C=C/c2ccc(C(F)(F)F)cc2)NC1
Potency [1]: inactive
Potency [2]: inactive

CC(C)(C)C(=O)C(Cl)Cl
Potency [1]: inactive
Potency [2]: inactive

CCOP(=O)(CN(CCO)CCO)OCC
Potency [1]: inactive
Potency [2]: inactive

CCOP(=S)(OCC)SCSc1cc(Cl)ccc1Cl
Potency [1]: inactive
Potency [2]: inactive

O=C(CCl)CCl
Potency [1]: inactive
Potency [2]: inactive

CCCCCCC1CCOC1=O (stereo not given)
Potency [1]: inactive
Potency [2]: inactive

COc1cc(CC(C)N)cc2c1OCO2 (stereo not given)
Potency [1]: inactive
Potency [2]: inactive

C[N+](C)(C)CC(=O)[O-]
Potency [1]: inactive
Potency [2]: inactive

CN(C)CCO
Potency [1]: inactive
Potency [2]: inactive

C#CCOC(=O)/C=C(C)/C=C/CC(C)CCCC(C)C (stereo not given)
Potency [1]: inactive
Potency [2]: inactive

O=C/C(Cl)=C(/Cl)C(=O)O
Potency [1]: inactive
Potency [2]: inactive

COP(N)(=S)OC
Potency [1]: inactive
Potency [2]: inactive

NP(N)(=O)NC(=O)c1ccc(F)cc1
Potency [1]: inactive
Potency [2]: inactive

COc1c2c(cc3c1OCO3)CCN(C)C2
Potency [1]: inactive
Potency [2]: inactive

COc1cc(CC(C)N)cc(OC)c1OC (stereo not given)
Potency [1]: inactive
Potency [2]: inactive

CN1C[C@H](C(=O)N[C@]2(C)O[C@@]3(O)[C@@H]4CCCN4C(=O)[C@H](Cc4ccccc4)N3C2=O)C=C2c3cccc4[nH]cc(c34)C[C@H]21
Potency [1]: inactive
Potency [2]: inactive

CCCCN(CCCCO)N=O
Potency [1]: inactive
Potency [2]: inactive
